Screening results (PubChem BioAssay)
Compounds with a hit are over-represented: about 9.5% of the library has one in this group of screens.
Tau FP inhib = qHTS for Inhibitors of Tau Fibril Formation, Fluorescence Polarization; Microtubule-associated protein tau (Homo sapiens), P10636; K18 P301L tau heparin fibrillization, Alexa594 FP, 6 h; Potency, µM (series often up to 57.7 µM), usual class: inhibitors; 280,000 compounds, 0.39% hits; AID 1468, 2008; further: nearly all actives have a fitted effect of over 55% in size
Target sequence (P10636 561-689 P618L limits assumed): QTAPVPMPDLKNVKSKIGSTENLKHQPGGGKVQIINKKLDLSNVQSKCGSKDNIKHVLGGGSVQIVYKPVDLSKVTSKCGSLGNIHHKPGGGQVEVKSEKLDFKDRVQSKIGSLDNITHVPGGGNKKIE
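K18 P301L tau (15 uM unlabeled/0.24 uM Alexa 594-labeled, final) + compound + heparin 20 uM final; 100 mM NaOAc pH 7; 6 hr 37 C; ThT 30 uM final added, 1 hr RT; FP ex 555/em 632 nm.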
Tau fibril ThT = qHTS for Inhibitors of Tau Fibril Formation, Thioflavin T Binding; recombinant tau K18 P301L, heparin-induced fibrillization, ThT fluorescence; Microtubule-associated protein tau (Homo sapiens), P10636; 270,000 compounds, 2.1% hits; AID 1460, 2008; Potency, µM (highest dose often 57.4 µM), most hits filed as inhibitors; further: nearly all actives have a fitted effect of over 55% in size
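Recombinant human tau K18 fragment […] carrying P301L, 15 uM unlabeled plus 0.24 uM Alexa 594-labeled, was fibrillized with 20 uM heparin in 100 mM sodium acetate pH 7 for 6 hr at 37 C; 30 uM ThT fluorescence read after 1 hr.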
NPSR antag = qHTS Assay for Antagonists of the Neuropeptide S Receptor: cAMP Signal Transduction. Potency, µM (doses to about 38.3 µM), hits mostly inhibitors. CHO-NPSR cells, cAMP TR-FRET, antagonist mode. 220,000 compounds, 1% hits. AID 1461, 2008. Q6W5P4; further: nearly all actives have a fitted effect of over 50% in size
HPGD block = qHTS Assay for Inhibitors of HPGD (15-Hydroxyprostaglandin Dehydrogenase). purified HPGD, NADH fluorescence kinetic, PGE2 substrate. Potency, µM, usual class: inhibitors. 150,000 compounds, 4.3% hits. AID 894, 2007; active means well fitted inhibition curve with a large enough effect, not every such curve was filed as active; inconclusive means small, poorly fitted or top-dose-only effect, or another doubt; inactive means no such curve, though single readings can be large or run the other way
Target sequence (P15428 whole entry, looked up): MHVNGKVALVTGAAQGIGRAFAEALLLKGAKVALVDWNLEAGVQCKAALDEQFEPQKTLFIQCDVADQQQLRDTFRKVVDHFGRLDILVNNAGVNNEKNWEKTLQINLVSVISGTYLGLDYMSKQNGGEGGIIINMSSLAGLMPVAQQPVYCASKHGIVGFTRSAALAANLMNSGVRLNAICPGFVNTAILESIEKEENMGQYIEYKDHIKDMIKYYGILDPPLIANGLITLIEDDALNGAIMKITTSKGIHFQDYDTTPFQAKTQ
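NADH formation kinetics: reaction with 30 uM PGE2 and 1 mM NAD+ (final), 20 nM enzyme, Tris-HCl pH 8 with Tween 20, after 15 min compound preincubation at room temperature. Fluorescence change, last versus first of five reads.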
Tau fluor cs = Counterscreen qHTS for Inhibitors of Tau Fibril Formation, Fluorescence Polarization; Potency, µM (top dose mostly 57.7 µM); 280,000 compounds, 0.93% hits; tau K18 P301L Alexa594 fluorescence, heparin fibrillization; further: nearly all actives have a fitted effect of over 55% in size
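Human tau K18 P301L (15 uM unlabeled, 0.24 uM Alexa 594-labeled) in 100 mM sodium acetate pH 7 with 20 uM heparin, 6 hr at 37 C. ThT 30 uM added, 1 hr ambient; Alexa 594 FP and total fluorescence read at 555/632 nm.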
ALDH1A1 block = qHTS Assay for Inhibitors of Aldehyde Dehydrogenase 1 (ALDH1A1); Purified ALDH1A1, NADH fluorescence, propionaldehyde substrate; Potency, µM (highest dose often 75.3 µM), actives largely listed as inhibitors; Aldehyde dehydrogenase 1A1 (Homo sapiens), P00352; 220,000 compounds, 7.3% hits; AID 1030, 2008; active means well fitted inhibition curve with a large enough effect, not every such curve was filed as active; inconclusive means small, poorly fitted or top-dose-only effect, or another doubt; inactive means no such curve, though single readings can be large or run the other way
Each line names hits and unclear results; the compound was inactive in the other large screens. Unless noted, the call rests on the fitted dose curve; in most records, active means well fitted curve in the direction sought with a large enough effect; inconclusive means small, poorly fitted or top-dose-only effect, or another doubt; inactive means no such curve, though single readings can be large; an effect the other way counts as inactive or inconclusive.

O=C(COC(=O)c1cc(=O)[nH]c(=O)[nH]1)Nc1cccc(S(=O)(=O)N2CCOCC2)c1	ALDH1A1 block inconclusive (no result: HPGD block)
COc1cccc(C(=O)Nc2cccc(-c3cn4c(C)csc4n3)c2)c1OC	Tau fibril ThT inconclusive (no result: NPSR antag, HPGD block, ALDH1A1 block)
Nc1ccc2c3c(cccc13)C(=O)N(c1ccccc1)C2=O	Tau FP inhib inconclusive, ALDH1A1 block 28µM (no result: HPGD block)
Cc1ccccc1C1c2[nH]c3ccccc3c2CCN1C(=O)c1ccc(=O)n(C)n1 (stereo not given)	Tau fibril ThT inconclusive, ALDH1A1 block 32µM (no result: HPGD block)
CCOC(=O)C1=C(CSc2nc3c(cc2C#N)CN(C)CC3)OC(N)=C(C#N)C1c1ccccc1 (stereo not given)	Tau fibril ThT 28.2µM, Tau fluor cs inconclusive, ALDH1A1 block inconclusive
CCc1sc(C(C2C(=O)CC(C)(C)CC2=O)C2C(=O)CC(C)(C)CC2=O)cc1[N+](=O)[O-]	Tau fibril ThT inconclusive, NPSR antag inconclusive, ALDH1A1 block 14.1µM (no result: HPGD block)
CCC(=O)C1=C(c2ccc(OC)c(OC)c2)N(C(=O)CC)n2c(CC)nnc2S1	Tau FP inhib inconclusive, Tau fibril ThT inconclusive (no result: NPSR antag, HPGD block, ALDH1A1 block)
O=C(c1ccc(Cl)cc1)[C@@H]1[C@@H]2C(=O)N(c3ccccc3)C(=O)[C@@H]2C2c3ccccc3C=NN21 (stereo not given in full)	ALDH1A1 block inconclusive
COc1ccc(N/C=C\C(=O)c2ccc3c(c2)OCO3)cc1	Tau fibril ThT inconclusive, ALDH1A1 block inconclusive
CC(C)(C)c1cc[n+](C2=C([O-])c3ccccc3C(=O)/C2=N\S(=O)(=O)c2cccs2)cc1	Tau fibril ThT 18µM, NPSR antag inconclusive, Tau fluor cs inconclusive (no result: HPGD block, ALDH1A1 block)
CCC(=O)Nc1c(S(=O)(=O)c2ccccc2)c2nc3ccccc3nc2n1C(C)c1ccccc1 (stereo not given)	HPGD block inconclusive, ALDH1A1 block inconclusive
S=C(c1ccc(N2CCCC2)cc1)N1CCCCC1	Tau fibril ThT inconclusive, HPGD block 14µM, ALDH1A1 block 20µM
CCn1c(SCC(=O)N2CCN(c3ccccc3F)CC2)nnc1-c1ccoc1C	ALDH1A1 block inconclusive
CCCCNc1nc2c(S(=O)(=O)c3ccc(C)cc3)nnn2c2ccsc12	none (no result: NPSR antag, HPGD block, ALDH1A1 block)
CCc1ccccc1-n1c(C)nc2cc(C(=O)NCCc3ccc(Cl)cc3)ccc21	Tau fibril ThT inconclusive (no result: NPSR antag, HPGD block, ALDH1A1 block)
COCc1ccc(O)c2ncccc12	NPSR antag 4µM
COc1ccc(C2CC(=O)c3c(O)cc(O[C@H]4OC(COC5OC(C)C(O)C(O)[C@@H]5O)C(O)C(O)C4O)cc3O2)cc1O (stereo not given in full)	none (no result: NPSR antag)
Cc1ccc(-c2csc(NC(=S)NC(=O)/C=C/c3ccco3)n2)cc1	Tau FP inhib inconclusive, Tau fibril ThT inconclusive, NPSR antag 10µM
CCN(CC)S(=O)(=O)c1cccc(C(=O)Nc2ccc3c(c2)OCO3)c1	ALDH1A1 block inconclusive (no result: HPGD block)
c1ccc(-c2cnc(CSc3ncnc4sccc34)o2)cc1	HPGD block 3.16µM
Cc1ccc(S(=O)(=O)Nc2cc(C)c(O)c(S(=O)(=O)c3ccc(C)cc3)c2)cc1	Tau fluor cs inconclusive, ALDH1A1 block 0.63µM
N#C/C(=C(/O)c1cc2ccccc2o1)c1nc2ccccc2s1	Tau FP inhib inconclusive, Tau fibril ThT 6.31µM, Tau fluor cs inconclusive (no result: HPGD block)
NC(=O)c1ccccc1OCC(=O)Nc1ccc(Cl)c(Cl)c1	Tau fibril ThT inconclusive (no result: HPGD block, ALDH1A1 block)
O=C(CSc1ncccn1)NC(=O)c1ccccc1	ALDH1A1 block inconclusive (no result: HPGD block)
CCOc1cccc(N2C(=O)CC(N3CCN(c4nc5ccccc5s4)CC3)C2=O)c1 (stereo not given)	Tau fibril ThT inconclusive
COC(=O)C1=C(C(=O)OC)[C@@H]2N(C)c3ccc(OC)cc3[C@@]23C[C@@H](C(=O)OC)N(S(=O)(=O)c2ccc4c(c2)OCCN4C)C3=N1	none (no result: NPSR antag)
CO[C@@H]1COC(=O)[C@@H](C)NC(=O)C/C=C\[C@@H](C)[C@H](NS(=O)(=O)c2ccc(C)cc2)COC(=O)[C@H](C)NC(=O)C/C=C\[C@H]1C	none (no result: NPSR antag, HPGD block)
COc1ccc(C(=O)Nc2ccc(-c3nnc4n3CCCCC4)cc2)cc1OC	none (no result: NPSR antag, HPGD block, ALDH1A1 block)
O=C1c2cccc(OCC(=O)N3CCCc4ccccc43)c2CCN1Cc1ccc(Br)cc1	ALDH1A1 block 7.9µM
COc1ccc(NS(=O)(=O)c2ccc(NS(=O)(=O)c3ccc(C)cc3)cc2)nn1	ALDH1A1 block 12.6µM
CCCCc1ccc(NC(=O)CN2NS(=O)(=O)c3ccccc3C2=O)cc1	ALDH1A1 block 4µM
O=C1OC(c2ccccc2)=C/C1=C\N1CCOCC1	Tau fibril ThT inconclusive, ALDH1A1 block 11µM
O=C(CSc1nnc(-c2cnccn2)n1Cc1ccco1)c1ccc(Cl)cc1	Tau fibril ThT inconclusive, HPGD block inconclusive, ALDH1A1 block inconclusive
Cc1ccc(-n2ncc3c(NC4CCCCC4)ncnc32)cc1Cl	Tau FP inhib inconclusive, Tau fluor cs inconclusive (no result: NPSR antag, HPGD block, ALDH1A1 block)
